Active and inactive are the calls of the source.
What was measured:
[1] = optical density shifts of acrAB sulA E. coli – strain DRC41, OD650, 48 h, E. coli filamentation inducer project, primary screen (AID 1152); settings: higher = more signal, called active from +8 up or from −8 down;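 also: E. coli MC1000 strain DRC41 lacking acrAB efflux pump and sulA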
[2] = probe aLefty1 binding on compound microarray – biochemical, small-molecule microarray, 635/667 nm fluorescence, primary screen (AID 1153); settings: higher = more signal;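 also: score merges spot fluorescence with signal-to-noise ratio from the scanned slide images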
[3] = plasmodial surface anion channel blockers, osmotic lysis – cell-based, P. falciparum Indochina, OD700, 1 h, primary screen (AID 1154); settings: P. falciparum Indochina infected RBC osmotic lysis, higher = more signal, called active from +8 up or from −8 down
[4] = plasmodial surface anion channel blockers, osmotic lysis – cell-based, P. falciparum Indochina, OD700, 2 h, primary screen (AID 1155);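 also: lysis reports solute entry through the parasite surface anion channel PSAC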; settings: P. falciparum Indochina infected erythrocytes, higher = more signal, called active from +8 up or from −8 down
[5] = changes in parasitized red cell lysis, either direction – P. falciparum Indochina, OD700, 3 h, PSAC antagonist project, primary screen (AID 1156); settings: P. falciparum-infected erythrocytes, osmotic lysis, higher = more signal, called active from +8 up or from −8 down
[6] = plasmodial surface anion channel blockers, osmotic lysis – cell-based, P. falciparum Indochina, OD700, 18 h, primary screen (AID 1157); settings: P. falciparum Indochina infected erythrocytes, osmotic lysis OD700, 18 h; higher = more signal, called active from +8 up or from −8 down
[7] = S6 kinase pathway phospho-S6 level changes – cell-based, A549, cytoblot, luminescence, serum-stimulated, primary screen (AID 1158); settings: 5 h, higher = more signal;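 also: serum-stimulated A549 lung adenocarcinoma cells; signal is phosphorylated S6 detected by cytoblot immunostaining with HRP secondary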
[8] = biological target: NADPH oxidase 2 (Homo sapiens) (UniProt P04839); assay: compounds shifting NOX2 Amplex Red fluorescence – cell-based, HEK293-NOX2, PMA-stimulated, NOX inhibitor project, primary screen (AID 1159); settings: 45 min, higher = more signal, called active from +8 up or from −8 down; also: test concentration not given here
Sequence of NADPH oxidase 2 (Homo sapiens) (P04839 whole entry, looked up): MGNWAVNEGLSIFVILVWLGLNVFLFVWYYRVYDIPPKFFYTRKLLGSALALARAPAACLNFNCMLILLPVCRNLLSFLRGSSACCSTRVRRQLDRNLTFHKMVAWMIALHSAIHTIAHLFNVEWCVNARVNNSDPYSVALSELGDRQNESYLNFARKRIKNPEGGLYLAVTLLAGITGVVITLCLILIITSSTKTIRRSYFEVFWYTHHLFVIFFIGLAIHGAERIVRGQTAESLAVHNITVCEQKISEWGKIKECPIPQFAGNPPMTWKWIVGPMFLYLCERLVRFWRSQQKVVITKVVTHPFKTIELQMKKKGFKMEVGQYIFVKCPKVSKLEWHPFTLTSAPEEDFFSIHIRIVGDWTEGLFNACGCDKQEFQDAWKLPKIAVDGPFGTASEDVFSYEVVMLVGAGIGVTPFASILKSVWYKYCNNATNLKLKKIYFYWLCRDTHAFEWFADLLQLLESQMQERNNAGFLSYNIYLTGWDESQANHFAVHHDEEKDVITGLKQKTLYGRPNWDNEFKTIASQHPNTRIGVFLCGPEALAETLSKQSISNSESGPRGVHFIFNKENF

[9] = biological target: NADPH oxidase 4 (Homo sapiens) (UniProt Q9NPH5); assay: compounds shifting NOX4 Amplex Red fluorescence – cell-based, HEK293-NOX4, tetracycline-induced, NOX inhibitor project, primary screen (AID 1160); settings: HEK293-NOX4, Amplex Red H2O2 fluorescence, 45 min; higher = more signal, called active from +8 up or from −8 down
Sequence of NADPH oxidase 4 (Homo sapiens) (Q9NPH5 whole entry, looked up): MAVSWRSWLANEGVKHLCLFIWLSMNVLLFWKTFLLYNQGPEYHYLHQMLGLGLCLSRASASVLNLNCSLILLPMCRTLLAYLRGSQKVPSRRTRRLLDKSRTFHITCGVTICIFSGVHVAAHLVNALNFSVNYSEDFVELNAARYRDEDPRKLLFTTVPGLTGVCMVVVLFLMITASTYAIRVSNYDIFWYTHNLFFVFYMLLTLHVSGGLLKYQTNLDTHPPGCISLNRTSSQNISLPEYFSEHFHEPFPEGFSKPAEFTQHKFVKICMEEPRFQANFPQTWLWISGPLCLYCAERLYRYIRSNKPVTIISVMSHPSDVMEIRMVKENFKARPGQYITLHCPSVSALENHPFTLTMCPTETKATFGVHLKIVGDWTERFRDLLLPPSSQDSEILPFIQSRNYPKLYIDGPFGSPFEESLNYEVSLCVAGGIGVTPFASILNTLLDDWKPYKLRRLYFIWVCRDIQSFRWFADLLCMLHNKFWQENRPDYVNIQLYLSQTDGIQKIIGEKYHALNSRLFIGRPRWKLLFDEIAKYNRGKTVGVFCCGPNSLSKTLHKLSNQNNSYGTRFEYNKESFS

[10] = biological target: NADPH oxidase 5 (Homo sapiens) (UniProt Q96PH1); assay: compounds shifting NOX5 Amplex Red fluorescence – cell-based, HEK293-NOX5, NOX inhibitor project, primary screen (AID 1161); settings: HEK293-NOX5, ionomycin, 45 min, higher = more signal
Sequence of NADPH oxidase 5 (Homo sapiens) (Q96PH1 whole entry, looked up): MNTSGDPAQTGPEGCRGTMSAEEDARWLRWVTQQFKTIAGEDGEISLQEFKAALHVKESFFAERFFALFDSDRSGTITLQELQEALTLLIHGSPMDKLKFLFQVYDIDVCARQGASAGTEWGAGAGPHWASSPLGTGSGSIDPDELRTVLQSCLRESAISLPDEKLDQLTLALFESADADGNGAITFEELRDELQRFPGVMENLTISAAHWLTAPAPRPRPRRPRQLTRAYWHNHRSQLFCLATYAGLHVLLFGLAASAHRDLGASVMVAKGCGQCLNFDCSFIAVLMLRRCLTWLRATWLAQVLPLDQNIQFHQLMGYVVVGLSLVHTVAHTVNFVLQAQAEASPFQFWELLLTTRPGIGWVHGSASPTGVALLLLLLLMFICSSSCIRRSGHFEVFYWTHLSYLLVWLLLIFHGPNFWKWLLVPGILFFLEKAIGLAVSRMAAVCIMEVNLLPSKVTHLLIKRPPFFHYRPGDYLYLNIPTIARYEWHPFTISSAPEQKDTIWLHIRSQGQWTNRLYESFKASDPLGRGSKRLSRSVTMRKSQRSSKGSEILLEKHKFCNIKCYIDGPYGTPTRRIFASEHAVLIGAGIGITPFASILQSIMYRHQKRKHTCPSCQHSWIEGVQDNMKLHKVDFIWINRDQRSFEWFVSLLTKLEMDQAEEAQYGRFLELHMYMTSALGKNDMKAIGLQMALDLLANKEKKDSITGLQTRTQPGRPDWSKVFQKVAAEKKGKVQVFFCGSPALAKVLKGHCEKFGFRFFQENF

[11] = compound effects on lung adenocarcinoma cell viability – A549, calcein-AM fluorescence, 48 h, basal, profiling panel (AID 1162); settings: higher = more signal; also: test concentration not given here
[12] = compound effects on differentiated 3T3-L1 adipocyte viability – cell-based, 3T3-L1 adipocytes, calcein-AM fluorescence, 48 h, basal, profiling panel (AID 1163); settings: 3T3-L1 adipocytes viability, higher = more signal; also: test concentration not given here
[13] = compound effects on hepatocellular carcinoma cell viability – HepG2, calcein-AM fluorescence, 48 h, basal, profiling panel (AID 1164); settings: higher = more signal; also: test concentration not given here
[14] = compound effects on multiple myeloma cell viability – MM1S, calcein-AM fluorescence, 48 h, basal, profiling panel (AID 1165); settings: higher = more signal;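 also: viability of MM1S multiple myeloma cells under basal unstimulated conditions; test concentration not given here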
[15] = calcein-AM signal in unstimulated myeloma cells – cell-based, calcein-AM fluorescence, 48 h, PK04 Diversity Set, profiling panel (AID 1166); settings: RPMI8226 myeloma viability, higher = more signal;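 also: cells grown under basal conditions without added stimulus; test concentration not given here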
[16] = JC-1 mitochondrial signal, unstimulated HepG2 cells – cell-based, JC-1 fluorescence, 24 h, 100 nL compound, profiling panel (AID 1167); settings: HepG2 mitochondrial potential, higher = more signal; also: test concentration not given here
[17] = JC-1 mitochondrial signal, unstimulated adipocytes – cell-based, JC-1 fluorescence, 3T3-L1 adipocytes, 24 h, 100 nL compound, profiling panel (AID 1168); settings: JC-1 mitochondrial fluorescence, higher = more signal, called active from +8 up or from −8 down; also: test concentration not given here
[18] = JC-1 mitochondrial signal, unstimulated myeloma cells – cell-based, JC-1 fluorescence, RPMI8226, 24 h, 100 nL compound, profiling panel (AID 1169); settings: JC-1 mitochondrial potential fluorescence, higher = more signal; also: test concentration not given here
[19] = JC-1 mitochondrial signal, unstimulated MM1S myeloma – cell-based, JC-1 fluorescence, 24 h, 100 nL compound, profiling panel (AID 1170); settings: MM1S mitochondrial potential, higher = more signal; also: test concentration not given here
[20] = resazurin metabolic signal in A549 cells – cell-based, resazurin fluorescence, 24 h, PK04 Diversity Set, profiling panel (AID 1171); settings: A549 viability, higher = more signal, called active from +8 up or from −8 down; also: test concentration not given here

SMILES	z-score [1]	composite z-score [2]	z-score [3]	z-score [4]	z-score [5]	z-score [6]	z-score [7]	z-score [8]	z-score [9]	z-score [10]	z-score [11]	z-score [12]	z-score [13]	z-score [14]	z-score [15]	z-score [16]	z-score [17]	z-score [18]	z-score [19]	z-score [20]
CC(CO)N1C(=O)[C@@H]2C3C(=O)OCCC/C=C\[C@H]3OC23C=CCN(CCN2CCOCC2)C(=O)[C@@H]13 (stereo not given in full)	0.253 (inactive)	-0.348	0.901 (inactive)	0.0448 (inactive)	1.7 (inactive)	0.01 (inactive)	0.0058	0.238 (inactive)	-0.398 (inactive)	1.05	-0.31	-0.414	0.755	1.92	0.435	0.559	-0.109 (inactive)	0.357	-1.07	-0.7 (inactive)
COCCOC(=O)N1C(=O)[C@@]2(c3cc(C#CC4=CCCCC4)ccc31)[C@H](c1ccc(OCCO)cc1)N1[C@H](c3ccccc3)[C@H](c3ccccc3)OC(=O)[C@H]1[C@@H]2C(=O)N1CCc2cc(OC)c(OC)cc2C1	1.8 (inactive)	0.26	3.15 (inactive)	2.02 (inactive)	0.817 (inactive)	1.13 (inactive)	0.0337	0.711 (inactive)	0.842 (inactive)	1.43	1.31	0.453	1.96	0.505	-0.0521	0.578	2.21 (inactive)	-0.521	-0.935	-1.12 (inactive)
O=C(CS)NCCCCCNC(=O)[C@H]1C[C@H]2C(=O)NCC(=O)N2[C@H]1c1ccc(O)cc1	1.43 (inactive)	-0.479	0.279 (inactive)	-0.723 (inactive)	-0.813 (inactive)	-2.32 (inactive)	-0.0935	-0.297 (inactive)	0.243 (inactive)	1.16	0.67	0.537	-0.815	0.0607	-0.261	-0.557	0.185 (inactive)	0.415	-0.167	0.847 (inactive)
COC(=O)[C@@]1(Cc2ccc(OC)cc2)[C@H]2c3cc(C(=O)N(C)C)n(Cc4ccc(C(F)(F)F)nc4)c3C[C@H]2CN1C(=O)c1ccccc1	-0.346 (inactive)	0.301	0.622 (inactive)	0.315 (inactive)	-0.106 (inactive)	0.471 (inactive)	-0.154	0.152 (inactive)	-1.26 (inactive)	-1.13	0.212	-0.624	0.106	-0.589	-0.782	0.117	-0.29 (inactive)	0.0192	-1.03	0.248 (inactive)
CC(C)CNC(=O)[C@@]1(Cc2ccccc2I)c2ccccc2C(=O)N(Cc2ccccc2C(F)(F)F)[C@H]1c1ccc(CO)cc1	0.0655 (inactive)	-0.103	1.23 (inactive)	0.161 (inactive)	0.649 (inactive)	0.525 (inactive)	-0.146	0.285 (inactive)	0.0405 (inactive)	0.401	-0.942	-0.716	-0.0693	-0.722	-0.548	0.081	0.752 (inactive)	-0.844	-0.167	-0.328 (inactive)
NCCCCCNC(=O)[C@H]1C[C@H]2C(=O)N3CCC[C@H]3C(=O)N2[C@H]1c1ccc(O)cc1	-0.607 (inactive)	1.17	0.888 (inactive)	0.0655 (inactive)	-1.9 (inactive)	0.0061 (inactive)	-0.604	0.0724 (inactive)	0.719 (inactive)	-0.182	-0.246	0.339	-0.0476	-1.11	-0.177	-0.0181	0.0417 (inactive)	-0.398	0.286	-0.166 (inactive)
C=CCN1C(=O)[C@]2(Cc3ccccc3)N=C(c3ccc(OCCCO)cc3)O[C@@H]2c2ccccc21	0.567 (inactive)	0.43	33.1 (active)	30.1 (active)	2.14 (inactive)	10.2 (active)	-0.204	-1.78 (inactive)	0.46 (inactive)	1.07	0.0386	0.146	-1.62	-3.02	-3.91	0.822	2.21 (inactive)	-1.21	-2.81	-2.28 (inactive)
CC(C)(C)OC(=O)CC[C@@]1(C(=O)N2CCCCC2)N=C(c2ccc(OCCCO)cc2)O[C@@H]1c1ccccc1	-0.56 (inactive)	0.349	26.6 (active)	19.2 (active)	1.79 (inactive)	2.14 (inactive)	-0.354	-2.08 (inactive)	1.7 (inactive)	0.0911	-0.637	0.452	0.644	-1.99	-2.22	1.59	0.0803 (inactive)	-0.636	0.0287	0.894 (inactive)
COCCOC(=O)N1C(=O)[C@@]2(c3ccccc31)[C@H](C(N)=O)[C@H]1C(=O)O[C@H](c3ccccc3)[C@H](c3ccccc3)N1[C@@H]2c1ccc(O)cc1	0.912 (inactive)	-0.649	0.658 (inactive)	-1.28 (inactive)	-0.142 (inactive)	-2.25 (inactive)	2.74	-0.339 (inactive)	-0.637 (inactive)	-0.534	0.75	-0.0824	1.51	0.84	0.248	-0.244	0.571 (inactive)	-0.795	0.119	-1.37 (inactive)

From PubChem BioAssay
